# IDE inh = inhibitors of human insulin-degrading enzyme in cells | P14735 | HEK cells, FAbetaB cleavage, fluorescence polarization | inhibition, % at 5.59 µM | hit rate 0.41% among 320,000;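 active = percent inhibition above the average of all tested compounds plus 3 SD, set per screening campaign, cut at about 16% in these data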;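 also: IDE supplied by intact live HEK cells; FP after avidin binding of uncleaved biotin substrate so inhibition keeps polarization high; 0% = DMSO wells and 100% = 60 µM reference IDE inhibitor Ii1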
# Target sequence (P14735 whole entry, looked up): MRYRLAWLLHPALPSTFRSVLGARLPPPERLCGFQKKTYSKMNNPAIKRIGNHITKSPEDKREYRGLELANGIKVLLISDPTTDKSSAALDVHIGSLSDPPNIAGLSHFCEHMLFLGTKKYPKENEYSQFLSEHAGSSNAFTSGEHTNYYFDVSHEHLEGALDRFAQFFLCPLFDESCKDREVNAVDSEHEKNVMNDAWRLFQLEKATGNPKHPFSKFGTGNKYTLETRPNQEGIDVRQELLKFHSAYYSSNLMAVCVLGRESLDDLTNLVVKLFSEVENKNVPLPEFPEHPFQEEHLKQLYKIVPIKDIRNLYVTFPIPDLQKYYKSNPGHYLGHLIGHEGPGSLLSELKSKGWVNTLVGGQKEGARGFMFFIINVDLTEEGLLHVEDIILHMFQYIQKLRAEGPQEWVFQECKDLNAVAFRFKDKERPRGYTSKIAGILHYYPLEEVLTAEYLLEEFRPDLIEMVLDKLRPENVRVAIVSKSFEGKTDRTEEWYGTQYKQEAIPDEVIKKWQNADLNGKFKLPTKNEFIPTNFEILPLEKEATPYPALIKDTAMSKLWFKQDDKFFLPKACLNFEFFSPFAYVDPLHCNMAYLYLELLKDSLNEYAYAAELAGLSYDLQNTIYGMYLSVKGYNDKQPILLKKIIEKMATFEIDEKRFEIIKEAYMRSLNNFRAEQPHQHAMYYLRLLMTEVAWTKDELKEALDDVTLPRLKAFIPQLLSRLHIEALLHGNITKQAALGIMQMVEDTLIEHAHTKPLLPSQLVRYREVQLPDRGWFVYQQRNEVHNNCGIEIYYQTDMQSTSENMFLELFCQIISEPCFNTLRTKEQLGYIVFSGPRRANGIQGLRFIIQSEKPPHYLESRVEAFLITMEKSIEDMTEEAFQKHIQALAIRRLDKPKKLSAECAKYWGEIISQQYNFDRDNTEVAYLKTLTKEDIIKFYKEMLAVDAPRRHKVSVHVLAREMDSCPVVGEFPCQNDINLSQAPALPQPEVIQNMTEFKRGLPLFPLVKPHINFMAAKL
# CRFR2-BP antag = blocks CRF-induced signaling of the CRF-BP/CRF-R2 complex; HEK293 CRF-R2/CRF-BP, CRF-induced calcium fluorescence; inhibition, % at 11.8 µM; hit rate 0.59% among 350,000;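 active = inhibition of the ligand-induced calcium signal above about 50% at the single tested concentration, limit read from the data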
# CRFR2-BP ag = CRF-BP/CRF-R2 complex agonism. hit rate 0.46% among 350,000. activation, % at 13.2 µM. HEK293 CRF-R2/CRF-BP, calcium dye fluorescence (FLIPR); percent of saturating CRF peptide response;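 active = activation of at least 50%, plus an integration ratio under a set limit after plate pattern correction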;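 also: plate controls were neutral control wells without compound for no effect and CRF at EC100 for full effect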
# IDE act = activators of human insulin-degrading enzyme in cells; activation, % at 5.96 µM; hit rate 0.073% among 340,000; HEK cells, FAbeta-B cleavage, fluorescence polarization; 0% vehicle, 100% cell-free pure enzyme wells;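 active = activation above the mean of all tested compounds plus 3 SD, set per screening campaign, cut at about 17% in these data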
# TPT1 inh = inhibitors of Candida albicans tRNA 2'-phosphotransferase TPT1; hit rate 0.81% among 300,000; inhibition, % at 5 µM; recombinant caTPT1, FP RNA substrate dephosphorylation; AID 1962;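 active = inhibition above the mean of all tested compounds plus 3 SD, set per screening campaign, cut at about 24% in these data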;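 also: plate controls were DMSO alone for no effect and ferristatin control at 100 nM for full effect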
# Myeloid diff MLP = compounds promoting myeloid differentiation; calls only at 10 µM; AID 624256; ER-HoxA9 myeloid progenitors, lysozyme-GFP differentiation, flow cytometry; hit rate 1% among 360,000;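 active = normalized GFP-positive differentiation at or above the plate's own cutoff, the solvent-only control mean plus 3 SD; inconclusive = no clear call, values can overlap the other calls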;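 also: cells exposed to compound for four days before flow analysis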
# * = called active by the depositor; i = inactive; ? = inconclusive; / = no result shown; + = active, no number. In the library only some 2.6% were active in any assay of this set; here they are far more common.
SMILES,IDE inh,CRFR2-BP antag,CRFR2-BP ag,IDE act,TPT1 inh,Myeloid diff MLP
CC(OC(=O)c1nn(C)c(=O)c2ccccc12)C(=O)Nc1ccc(S(N)(=O)=O)cc1 (centres undefined),-2,-2,1,9,-1,+
Cc1cc(NS(=O)(=O)c2c(C(=O)N3CCOCC3)c(C)n(C)c2C)ccc1Br,2,92*,-1,5,0,i
CC(C)c1ccc(OCc2ccc(C(=O)NN3CCN(C)CC3)o2)cc1,7,-6,-1,-3,-1,i
Oc1ccc(Br)cc1/C=N/NC(=S)NCCc1ccccc1,1,-4,1,2,1,/
COc1cccc(CNc2ccccc2O)c1OCc1ccccc1F,-3,-9,-1,7,4,+
CCC(=O)Nc1cccc(-n2nnnc2SCC(=O)N2CCCCC2)c1,6,-164,89*,-1,5,i
CC(=O)Oc1ccc2cc(-c3cccnc3)c(=O)oc2c1,/,79*,0,1,/,i
COc1ccc(N(CC(=O)Nc2ccccc2OC)S(=O)(=O)c2ccc(NC(C)=O)cc2)cc1,2,15,0,-3,-3,+
COc1ccc(NS(=O)(=O)c2ccc3oc(SC)nc3c2)cc1,1,4,-2,2,-1,i
CNC(=S)N(Cc1cccs1)Cc1cc2cc(OC)ccc2[nH]c1=O,6,-68,0,34*,-1,i
Cc1ccc(OCC(=O)NNC(=O)c2ccccc2OCc2c(C)noc2C)cc1,7,-9,-3,7,0,i
CCOC(=O)COn1c(=O)c(C)[n+]([O-])c2ccccc21,3,-4,2,0,10,i
N#C/C(=C\c1cccn1-c1ccccc1)C(=O)NC1CCCCC1,4,127*,-3,2,0,i
COc1cc(NC(=O)CSc2nc3c(C)ccc(C)c3cc2C)c(C(=O)O)cc1OC,-1,99*,0,2,-2,i
CCCCN1C(=O)C(O)(CC(=O)c2c(C)coc2C)c2ccccc21 (centres undefined),-1,-9,1,6,-1,i
Cc1ccc(N=C2C(=O)Nc3c(C)cccc32)cc1,3,15,0,4,-5,i
COc1cc2c(cc1N/C=C(\C#N)c1nc(-c3ccccc3)cs1)oc1ccccc12,0,-16,41,1,2,+
CCC(CC)C1=NN2C(=N)/C(=C\c3cc(C)n(-c4cccc(C)c4)c3C)C(=O)N=C2S1,5,-64,87*,-1,1,i
COC(=O)c1ccccc1NC(=O)c1cc2nc(C3CC3)cc(C(F)(F)F)n2n1,-4,-38,1,6,2,i
COc1ccc(CNc2cc(C)ccc2C)c(OC)c1OC,0,33,1,-2,2,i
CCC(C)NC(=O)Cn1cnc2sc(C)c(S(=O)(=O)N3CCCCC3)c2c1=O (centres undefined),3,62*,-1,0,-2,i
Cc1cc(NC(=O)CSc2nc(CCC3CCCC3)nc3ccccc23)no1,9,-14,1,-7,-1,+
CCOc1[nH]n(-c2ccccc2)c(=O)c1C=Nc1ccc(Cl)cc1,4,-14,3,-1,-6,i
CCN1CCN(Cc2c(O)ccc3c2O/C(=C\c2ccccc2)C3=O)CC1,-2,-23,28,-4,3,i
O=C(COC(=O)c1ccncc1)Nc1cc(Cl)ccc1Cl,-2,52*,-4,10,1,i
CC[C@@H](C)C(NC(=O)OC(C)(C)C)c1cn([C@@H](Cc2ccc(O)cc2)C(=O)N2CCN(C(=O)OC(C)(C)C)CC2)nn1 (some centres undefined),4,-8,-2,2,-1,i
COc1cc(OC)cc(C(=O)N/N=C/c2ccc(OC)c(COc3ccc(F)cc3)c2)c1,5,-45,62*,-1,-3,/
O=C(CSc1nc(-c2cccs2)cc(C(F)(F)F)n1)NCCCN1CCOCC1,5,4,-1,5,-7,i
Cc1sc2ncnc(OCC(=O)NC(C)C)c2c1C,2,90*,10,-6,0,i
Cc1c(Cl)ccc2c(C(=O)NCCN3CCCCC3)cc(-c3ccccn3)nc12,0,-17,4,5,-1,i

# Bioassay records: PubChem, several laboratories
